In the library only some 21% were active in any assay of this set; here they are far more common.
Cycloheximide cs: Cycloheximide Counterscreen for Small Molecule Inhibitors of Shiga Toxin. cell reporter, cycloheximide protein synthesis inhibition counterscreen. max response, %. hit rate 12% among 300,000; in the data active = max response mostly above about 13%, no sharp cut-off; inactive = mostly below about 14%; also: read at 38.3 µM for the half of the compounds with a filed dose; 0% is about no effect
FBPA Giardia inh: qHTS Assay for Inhibitors of Fructose-1,6-bisphosphate Aldolase from Giardia Lamblia; A8B2U2; Potency, µM (doses to about 59.6 µM), for the others: top-dose activity, negative = inhibition, most hits filed as inhibitors; hit rate 0.71% among 290,000; AID 2451, 2010; purified Giardia FBPA; also: potency is read from the fitted curve at half-maximal effect; % is scaled to controls: 0 for no effect and ±100 for the full control effect; nearly all actives have a fitted effect of over 55% in size
Target sequence (A8B2U2 whole entry, looked up): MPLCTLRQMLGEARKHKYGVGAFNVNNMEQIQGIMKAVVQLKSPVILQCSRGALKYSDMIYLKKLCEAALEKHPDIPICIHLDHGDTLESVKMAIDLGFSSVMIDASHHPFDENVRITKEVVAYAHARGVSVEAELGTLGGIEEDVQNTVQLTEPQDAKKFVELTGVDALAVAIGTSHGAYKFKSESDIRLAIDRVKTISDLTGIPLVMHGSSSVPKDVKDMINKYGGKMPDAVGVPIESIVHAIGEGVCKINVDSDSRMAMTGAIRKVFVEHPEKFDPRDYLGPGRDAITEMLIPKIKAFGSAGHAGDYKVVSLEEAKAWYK
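40 nM FBPA preincubated 10 min at RT with compound (up to 57.5 uM final), then substrate plus GAPDH/TPI/NAD/arsenate coupling and diaphorase/resazurin added. Fluorescence read after 20 min at RT, 525/598 nm.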
Pf growth 48h: Primary qHTS for delayed death inhibitors of the malarial parasite plastid, 48 hour incubation. P. falciparum luciferase growth in erythrocytes, 48 h. Potency, µM (top dose mostly 28.7 µM), without a hit: at the top dose activity change, negative = inhibition, hits mostly inhibitors. hit rate 5.9% among 310,000; also: potency is read from the fitted curve at half-maximal effect; % is scaled to controls: 0 for no effect and ±100 for the full control effect
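Firefly luciferase activity from engineered P. falciparum reports growth; inhibitors lower the luminescent signal. Cultures contained 2% hematocrit erythrocytes at 0.1% final parasitemia.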
NS1 function inh: qHTS Assay for Inhibitors of Influenza NS1 Protein Function; Potency, µM (series often up to 46.1 µM), inactives show at the highest dose activity, positive = more growth; hit rate 0.4% among 270,000; calls by dose curve; also: potency is read from the fitted curve at half-maximal effect; actives are rising curves; nearly all actives have a fitted effect of over 50% in size
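In this qHTS, NS1 from influenza A is expressed in budding yeast, where it slows growth. Cells are switched from glucose to 2% galactose medium (pH 6.0, -URA), treated with compound, and growth recovery is read at OD600.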
Shiga toxin inh: A qHTS for Small Molecule Inhibitors of Shiga Toxin. Vero cells, Shiga toxin protein synthesis inhibition reporter. inhibition, % at 38.7 µM. hit rate 9.2% among 290,000; in the data active = inhibition mostly above about 28%, no sharp cut-off; inactive = mostly below about 43%; also: 0% is about no effect
Pf growth 96h: Primary qHTS for delayed death inhibitors of the malarial parasite plastid, 96 hour incubation; P. falciparum luciferase reporter growth, 96 h; Potency, µM (top dose mostly 28.7 µM), inactives show at the top dose activity change, negative = inhibition, most hits filed as inhibitors; hit rate 6.9% among 320,000; AID 504834, 2011; also: potency is read from the fitted curve at half-maximal effect; % is scaled to controls: 0 for no effect and ±100 for the full control effect
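Cell-based qHTS: luciferase-tagged P. falciparum in erythrocytes (2% hematocrit, 0.05% parasitemia final) incubated with compounds for 96 hours, 37 C, 5% CO2; luciferase detection reagent then added and luminescence measured.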
* hit, by the source's call; i = inactive; u = inconclusive; x = no result shown; ! = not active in a repeat; [ ] = dose if it differs, or a comment. Unless noted, calls follow the shape of the dose curve; as a rule, active = well fitted curve in the direction sought with a large enough effect; inconclusive = small, poorly fitted or top-dose-only effect, or another doubt; inactive = no such curve, though single readings can be large; an effect the other way counts as inactive or inconclusive.

SMILES	Cycloheximide cs	FBPA Giardia inh	Pf growth 48h	NS1 function inh	Shiga toxin inh	Pf growth 96h
CCCC(=O)Nc1nnc(CCc2ccccc2)s1	7	6%	-19%	12%	12	u
NC(=O)c1nsc(C(=O)N(Cc2cccnc2)C(C(=O)NCc2ccc(F)cc2)c2ccc(F)cc2)c1N (stereo unspecified)	-5	8%	u	-19%	-10	-20%
COc1ccc(Nc2cc(Cl)nc(N)n2)cc1	29*	u	73%	x	36	6%
O=C(O)CCSc1ccc2ccccc2n1	13	5%	35%	-11%	30*!	45%
CC(C)(C)OC(=O)N1Cc2ccccc2C[C@H]1C(=O)NC1CCCC1	1	-4%	u	4%	-3	u
COc1cc(C(CCN2CCOCC2)c2c(OC)cc(OC)c3c(C)cc(=O)oc23)cc(OC)c1OC (stereo unspecified)	-7	-2%	13µM*	12%	12	u
COC(=O)c1cc(S(=O)(=O)NCc2ccccc2Cl)c[nH]1	-2	-11%	32%	6%	-5	2.6µM*
Cc1nnc(N/N=C/c2cccc(C(F)(F)F)c2)n1N	9	u	-4%	-67%	-4	15µM*
O=S(=O)(Nc1nnc(C2CC2)s1)c1ccccc1	-3	0%	10%	-2%	-8	3%
CCOC(=O)c1oc2ccccc2c1N	27*	9%	18%	-16%	67*	0%[5.75 µM]
O=[N+]([O-])c1nn(-c2ccc3c(c2)OCCO3)n(O)c1=NC1CCN(Cc2ccccc2)CC1	3	-10%	32%	x	9	u
Cc1cc(N2CCN(C(=O)c3ccco3)CC2)n2nc(C)c(-c3ccc(Cl)cc3)c2n1	-2	-15%	14%	-2%	18	4.1µM*
C=CCN(CC=C)C(=S)Nc1ccc2nsnc2c1	26*	10µM*	8.3µM*	x	60*	u
Cn1ccc(C(=O)N2CCCc3ccccc32)n1	-2	4%	11%	-6%	-3	-8%
CCOC(=O)c1ccc(NC(=O)NCc2ccccc2OC)cc1	3	-2%	u	-9%	15	13µM*
Cc1cc(Oc2ccc(=O)n(C)n2)nc(Oc2ccc(=O)n(C)n2)n1	-4	4%	5%	-1%	-3	10µM*
COc1ccc(CCNC(=O)C2CCCN2S(=O)(=O)c2cccc3nsnc23)cc1OC (stereo unspecified)	-1	x	5%	-5%	-4	23%
Cc1ccsc1CN(C)C(=O)C1CCC(=O)N(CCc2cccc(F)c2)C1 (stereo unspecified)	36*	5%	7%	-5%	53*	-1%
COc1cccc(CN(C)C(=O)c2ccc(COc3ccc(Cl)cc3)cc2)c1OC	67*	1%	37%	-56%	87*	5%
C#CCOCCOCCOCCNc1nc(N2CCN(C(=O)[C@H](CCCCN)n3cc([C@@H](N)CC(C)C)nn3)CC2)nc(N2CCN(C(=O)[C@H](Cc3ccc(O)cc3)n3cc([C@@H](N)CC(C)C)nn3)CC2)n1	-1	0%	0%	3%	-6	24%
O=C(Nc1nc2ccccc2[nH]1)C1CCN(C(=O)c2ccc(F)cc2)CC1	x	x	-7%	x	x	5%
C[C@H](OP(=O)(O)O)[C@H](N)C(=O)O	x	x	x	0%	x	x
C=CCN(C(=O)C1=NN(C2CCS(=O)(=O)C2)C(=O)CC1)c1nc(-c2ccc([N+](=O)[O-])cc2)cs1 (stereo unspecified)	38*	1%	142%	6%	42	411%
COc1ccc(-c2cc(C(=O)N3CCN(c4ccccc4O)CC3)c3ccccc3n2)cc1	x	x	u	x	x	-114%
CC1(C)CC(=O)C(C=Nc2ccc3c(c2)OCO3)=C(O)C1	39*	0%	5%	3%	81*	x
SMILES	Cycloheximide cs	FBPA Giardia inh	Pf growth 48h	NS1 function inh	Shiga toxin inh	Pf growth 96h
COc1ccc(-c2c(-c3cc(OC)cc(OC)c3)n(C)c3ccc(-c4cc(F)cc(OC)c4)cc23)cc1	x	x	0%	x	x	u
O=C(N/N=C/c1cn(-c2cccs2)nc1-c1ccccc1)c1ccccc1O	49*	-6%	u	23%	94*	6.6µM*
O=C(/C=C/c1cc(Br)ccc1F)Nc1cccnc1	26*	-8%	3%	-43%	39*	20%
COC1(C#CC2C=CC(OC(C)=O)C(COC(C)=O)O2)CCCCC1 (stereo unspecified)	x	0%[12.9 µM]	x	x	x	x
Clc1cccc(CN2CCSCC2)c1Cl	9	-29%	0%	19%	11	-93%
O=C(O)c1cc2ccccc2oc1=O	43*	13%	19%	-37%	58*	27%
Cc1coc2cc3oc(=O)ccc3cc12	-1	2%	61%	3%	-6	44%

Source: PubChem BioAssay
